The source of these data is the supplement of paper PMC4022240.

Holding throughout (test): peptide microarray binding signal (635 nm), min-max normalized on array (fraction of array maximum); higher = stronger binding
Common to all, as to conditions: peptide region: H2A 1-13

In experiment [1] the target is T1, HaloTag-ATRX ADD domain (163-292).
T1 chain: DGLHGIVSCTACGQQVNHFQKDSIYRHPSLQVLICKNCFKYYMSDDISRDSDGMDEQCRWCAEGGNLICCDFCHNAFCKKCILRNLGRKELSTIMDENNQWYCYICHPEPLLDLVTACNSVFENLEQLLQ
How it is done: (§1)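 Histone 13-mer peptides were synthesized as cellulose conjugates with a C-terminal 20-atom PEG linker and printed in triplicate on nitrocellulose. The sequence given is the unmodified backbone; PTMs (Kme1/2/3, Kac, Sph/Tph, Rme/Rme2a/Rme2s, Rcit) are listed in the label and the 'peptide modifications' condition. Slides were probed at 4 °C for 1 h with biotin-labelled (HQ)5-HaloTag reader fusions (ATRX-ADD, ING2-PHD) then streptavidin-Alexa647, or with rabbit histone antibodies then anti-rabbit Alexa647. The mean 635 nm signal of the triplicate spots was scaled 0-1 between the lowest and highest values on each array.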

Experiment [2] concerns the target HaloTag-ING2 PHD (mouse Ing2 200-280). How it is done: as §1
Experiment [3] deals with anti-H3K4me3 antibody ab8580. Here is the method: as §1
Experiment [4] deals with anti-H3K9me3 antibody ab8898. Here is the method: as §1
[5] abbreviates: peptide modifications: H2AR3cit, binder concentration: 1:2,000 dilution.
Setting [6] is: peptide modifications: H2AR3cit, binder concentration: 1:10,000 dilution.
The mark [7] stands for this setting: peptide modifications: H2AK5ac, binder concentration: 1:2,000 dilution.
The mark [8] stands for this setting: peptide modifications: H2AK5ac, binder concentration: 1:10,000 dilution.
[9] abbreviates: peptide modifications: H2AS1ph, binder concentration: 1:2,000 dilution.
[10] abbreviates: peptide modifications: H2AS1ph, binder concentration: 1:10,000 dilution.
Setting [11] is: peptide modifications: H2AS1ph H2AR3me2a, binder concentration: 1:2,000 dilution.
Where [12] appears, read: peptide modifications: H2AS1ph H2AR3me2a, binder concentration: 1:10,000 dilution.
[13] abbreviates: peptide modifications: H2AS1ph H2AR3cit, binder concentration: 1:2,000 dilution.
Where [14] appears, read: peptide modifications: H2AS1ph H2AR3cit, binder concentration: 1:10,000 dilution.
Setting [15] is: peptide modifications: H2AR3me1 H2AK5ac, binder concentration: 1:2,000 dilution.
[16] abbreviates: peptide modifications: H2AR3me1 H2AK5ac, binder concentration: 1:10,000 dilution.
The mark [17] stands for this setting: peptide modifications: H2AS1ph H2AK9ac, binder concentration: 1:2,000 dilution.
Setting [18] is: peptide modifications: H2AR3me2s H2AK5ac, binder concentration: 1:2,000 dilution.
The mark [19] stands for this setting: peptide modifications: H2AR3me2s H2AK5ac, binder concentration: 1:10,000 dilution.
Setting [20] is: peptide modifications: H2AK9ac, binder concentration: 1:2,000 dilution.
Where [21] appears, read: peptide modifications: H2AK9ac, binder concentration: 1:10,000 dilution.
The mark [22] stands for this setting: peptide modifications: H2AS1ph H2AK5ac H2AK9ac, binder concentration: 1:2,000 dilution.
The mark [23] stands for this setting: peptide modifications: H2AS1ph H2AK5ac H2AK9ac, binder concentration: 1:10,000 dilution.

± gives the standard deviation.

For the molecule SGRGKQGGKARAK [H2A 1-13 S G Rcit G K Q G G K A R A K], the “peptide microarray binding signal” value in experiment [1] (peptide modifications: H2AR3cit, binder concentration: 50 nM) was found to be 0.00257 ± 6.9e-05; in experiment [1] (peptide modifications: H2AR3cit, binder concentration: 500 nM) it was 0.00614 ± 6.4e-05; in experiment [2] (peptide modifications: H2AR3cit, binder concentration: 10 nM) it was 0.00137 ± 3.3e-05; in experiment [2] (peptide modifications: H2AR3cit, binder concentration: 100 nM) it was 0.00262 ± 0.0002; in experiment [3] (setting [5]), 0.000245 ± 2.6e-06; in experiment [3] (setting [6]), 0.000514 ± 5.5e-06. Moreover, the “peptide microarray binding signal” value in experiment [4] (setting [5]) came out at 0.000181; in experiment [4] (setting [6]), 0.000404 ± 4.4e-06.

Turning to SGRGKQGGKARAK [H2A 1-13 S G R G Kac Q G G K A R A K], the “peptide microarray binding signal” value in experiment [1] (peptide modifications: H2AK5ac, binder concentration: 50 nM) worked out at 0.00288 ± 4.3e-05; in experiment [1] (peptide modifications: H2AK5ac, binder concentration: 500 nM), 0.0061 ± 0.00049; in experiment [2] (peptide modifications: H2AK5ac, binder concentration: 10 nM), 0.00239 ± 2.4e-05; in experiment [2] (peptide modifications: H2AK5ac, binder concentration: 100 nM), 0.005528 ± 4.3e-05; in experiment [3] (setting [7]) it was 0.000378 ± 1e-05; in experiment [3] (setting [8]) it was 0.000399. For the same molecule, the “peptide microarray binding signal” value turned out to be 0.000227 ± 4.1e-06 in experiment [4] (setting [7]) and 0.000577 ± 6.2e-06 in experiment [4] (setting [8]).

For the molecule SGRGKQGGKARAK [H2A 1-13 Sph G R G K Q G G K A R A K], the “peptide microarray binding signal” value in experiment [1] (peptide modifications: H2AS1ph, binder concentration: 50 nM) is 0.00235 ± 3.8e-05; in experiment [1] (peptide modifications: H2AS1ph, binder concentration: 500 nM), 0.00462 ± 0.00011; in experiment [2] (peptide modifications: H2AS1ph, binder concentration: 10 nM), 0.002148 ± 1.2e-05; in experiment [2] (peptide modifications: H2AS1ph, binder concentration: 100 nM), 0.00312 ± 0.00029; in experiment [3] (setting [9]), 0.000208 ± 2.2e-06; in experiment [3] (setting [10]), 0.000342 ± 3.8e-06. In addition, the figures for the “peptide microarray binding signal” value in experiment [4] (setting [9]) and in experiment [4] (setting [10]) were 0.000166 ± 3.6e-06 and 0.000231 ± 2.6e-06, respectively.

SGRGKQGGKARAK [H2A 1-13 Sph G Rme2a G K Q G G K A R A K]: the “peptide microarray binding signal” value in experiment [1] (peptide modifications: H2AS1ph H2AR3me2a, binder concentration: 50 nM) amounted to 0.00235 ± 9e-05; in experiment [1] (peptide modifications: H2AS1ph H2AR3me2a, binder concentration: 500 nM), 0.00381 ± 0.00015; in experiment [2] (peptide modifications: H2AS1ph H2AR3me2a, binder concentration: 10 nM), 0.003223 ± 1.8e-05; in experiment [2] (peptide modifications: H2AS1ph H2AR3me2a, binder concentration: 100 nM) it was 0.00206 ± 4.1e-05; in experiment [3] (setting [11]) it was 0.000472 ± 1.2e-05; in experiment [3] (setting [12]), 0.000685 ± 7.2e-06. The “peptide microarray binding signal” value in experiment [4] (setting [11]) turned out to be 0.000332 ± 3.4e-06; in experiment [4] (setting [12]), 0.000577 ± 6.2e-06.

As to SGRGKQGGKARAK [H2A 1-13 Sph G Rcit G K Q G G K A R A K], the “peptide microarray binding signal” value in experiment [1] (peptide modifications: H2AS1ph H2AR3cit, binder concentration: 50 nM) is 0.00392 ± 8.1e-05; in experiment [1] (peptide modifications: H2AS1ph H2AR3cit, binder concentration: 500 nM) it was 0.00486 ± 5.6e-05; in experiment [2] (peptide modifications: H2AS1ph H2AR3cit, binder concentration: 10 nM), 0.00167 ± 3e-05; in experiment [2] (peptide modifications: H2AS1ph H2AR3cit, binder concentration: 100 nM), 0.00283 ± 0.0002; in experiment [3] (setting [13]) it was 0.000472 ± 2.6e-05; in experiment [3] (setting [14]), 0.000514 ± 1.1e-05. Further, the “peptide microarray binding signal” value in experiment [4] (setting [13]) amounted to 0.000272 ± 4.9e-06; in experiment [4] (setting [14]) it was 0.000692 ± 7.3e-06.

SGRGKQGGKARAK [H2A 1-13 S G Rme G Kac Q G G K A R A K]: the “peptide microarray binding signal” value in experiment [1] (peptide modifications: H2AR3me1 H2AK5ac, binder concentration: 50 nM) was 0.00467 ± 0.00064; in experiment [1] (peptide modifications: H2AR3me1 H2AK5ac, binder concentration: 500 nM), 0.00424 ± 0.00012; in experiment [2] (peptide modifications: H2AR3me1 H2AK5ac, binder concentration: 10 nM), 0.002507 ± 1.4e-05; in experiment [2] (peptide modifications: H2AR3me1 H2AK5ac, binder concentration: 100 nM) it was 0.00305 ± 0.00059; in experiment [3] (setting [15]), 0.000434 ± 2.9e-05; in experiment [3] (setting [16]) it was 0.000571. For the same molecule, the figures for the “peptide microarray binding signal” value in experiment [4] (setting [15]) and in experiment [4] (setting [16]) were 0.000242 ± 6.7e-06 and 0.000634, respectively.

As to SGRGKQGGKARAK [H2A 1-13 Sph G R G K Q G G Kac A R A K], the “peptide microarray binding signal” value in experiment [1] (peptide modifications: H2AS1ph H2AK9ac, binder concentration: 500 nM) worked out at 0.005476 ± 3.5e-05; in experiment [2] (peptide modifications: H2AS1ph H2AK9ac, binder concentration: 100 nM), 0.00354 ± 0.00045; in experiment [3] (setting [17]), 0.000208 ± 2.2e-06; in experiment [4] (setting [17]) it was 0.000121 ± 1.3e-06.

As for SGRGKQGGKARAK [H2A 1-13 S G Rme2s G Kac Q G G K A R A K], the “peptide microarray binding signal” value in experiment [1] (peptide modifications: H2AR3me2s H2AK5ac, binder concentration: 50 nM) worked out at 0.00458 ± 0.00026; in experiment [1] (peptide modifications: H2AR3me2s H2AK5ac, binder concentration: 500 nM) it was 0.00562 ± 0.00037; in experiment [2] (peptide modifications: H2AR3me2s H2AK5ac, binder concentration: 10 nM) it was 0.00603 ± 0.00016; in experiment [2] (peptide modifications: H2AR3me2s H2AK5ac, binder concentration: 100 nM), 0.00461 ± 7.6e-05; in experiment [3] (setting [18]), 0.000736; in experiment [3] (setting [19]) it was 0.0012 ± 1.2e-05. Moreover, the “peptide microarray binding signal” value in experiment [4] (setting [18]) is 0.000589 ± 9.4e-06; in experiment [4] (setting [19]) it was 0.00179 ± 6.1e-05.

For SGRGKQGGKARAK [H2A 1-13 S G R G K Q G G Kac A R A K], the “peptide microarray binding signal” value in experiment [1] (peptide modifications: H2AK9ac, binder concentration: 50 nM) was 0.00348 ± 0.0001; in experiment [1] (peptide modifications: H2AK9ac, binder concentration: 500 nM), 0.00619 ± 0.00024; in experiment [2] (peptide modifications: H2AK9ac, binder concentration: 10 nM), 0.00251 ± 0.00014; in experiment [2] (peptide modifications: H2AK9ac, binder concentration: 100 nM), 0.00638 ± 0.00045; in experiment [3] (setting [20]), 0.000547 ± 2.3e-05; in experiment [3] (setting [21]) it was 0.000399. Further, the “peptide microarray binding signal” value stood at 0.000227 in experiment [4] (setting [20]) and 0.00075 ± 1.6e-05 in experiment [4] (setting [21]).

For the molecule SGRGKQGGKARAK [H2A 1-13 Sph G R G Kac Q G G Kac A R A K], the “peptide microarray binding signal” value in experiment [1] (peptide modifications: H2AS1ph H2AK5ac H2AK9ac, binder concentration: 50 nM) was 0.00408 ± 0.00018; in experiment [1] (peptide modifications: H2AS1ph H2AK5ac H2AK9ac, binder concentration: 500 nM) it was 0.00738 ± 0.00011; in experiment [2] (peptide modifications: H2AS1ph H2AK5ac H2AK9ac, binder concentration: 10 nM) it was 0.00257 ± 5e-05; in experiment [2] (peptide modifications: H2AS1ph H2AK5ac H2AK9ac, binder concentration: 100 nM), 0.00687 ± 0.00064; in experiment [3] (setting [22]), 0.000321 ± 6.7e-06; in experiment [3] (setting [23]), 0.000399. In addition, the “peptide microarray binding signal” value in experiment [4] (setting [22]) turned out to be 0.000272 ± 4.9e-06; in experiment [4] (setting [23]), 0.000577 ± 6.2e-06.
